Experimental data published in the supplement of paper PMC6089552.
Among all 3,200 compounds or so, about 300 (9.4%) showed activity. The full list was thinned out, with actives kept by preference.

Test system: A673/TR/shEF
Assay: cell viability (LOESS-normalised, relative to median of negative controls) (log2 ratio); higher = more viable cells (less compound effect), active = hit call of the paper (over 3 MAD below the median)
Details: treatment time: 72 h
Procedure, shortened: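 A673/TR/shEF Ewing sarcoma cells (1,500 per well, 384-well plates) were grown with or without doxycycline to induce EWS-FLI1 shRNA knockdown, starting 24 h before compounds. Library compounds at two or more concentrations, with DMSO controls, were added for three days. Cell viability was read by CellTiter-Glo luminescence on an Envision reader, then LOESS-corrected per plate, divided by the median of negative controls and log2-transformed. Hits were wells at least three median absolute deviations from the median of all screened wells.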

[1] = 0.25 µM, library screen: screen1, EWS-FLI1 expression: high (no doxycycline)
[2] = 0.25 µM, library screen: screen1, EWS-FLI1 expression: low (doxycycline-induced shRNA knockdown)
[3] = 2.5 µM, library screen: screen1, EWS-FLI1 expression: high (no doxycycline)
[4] = 2.5 µM, library screen: screen1, EWS-FLI1 expression: low (doxycycline-induced shRNA knockdown)
[5] = 0.103 µM, library screen: screen3, EWS-FLI1 expression: high (no doxycycline)
[6] = 0.103 µM, library screen: screen3, EWS-FLI1 expression: low (doxycycline-induced shRNA knockdown)
[7] = 0.308 µM, library screen: screen3, EWS-FLI1 expression: high (no doxycycline)
[8] = 0.308 µM, library screen: screen3, EWS-FLI1 expression: low (doxycycline-induced shRNA knockdown)
[9] = 0.926 µM, library screen: screen3, EWS-FLI1 expression: high (no doxycycline)
[10] = 0.926 µM, library screen: screen3, EWS-FLI1 expression: low (doxycycline-induced shRNA knockdown)
[11] = 2.8 µM, library screen: screen3, EWS-FLI1 expression: high (no doxycycline)
[12] = 2.8 µM, library screen: screen3, EWS-FLI1 expression: low (doxycycline-induced shRNA knockdown)
[13] = 8.3 µM, library screen: screen3, EWS-FLI1 expression: high (no doxycycline)
[14] = 8.3 µM, library screen: screen3, EWS-FLI1 expression: low (doxycycline-induced shRNA knockdown)
[15] = 25 µM, library screen: screen3, EWS-FLI1 expression: high (no doxycycline)
[16] = 25 µM, library screen: screen3, EWS-FLI1 expression: low (doxycycline-induced shRNA knockdown)
[17] = 0.25 µM, library screen: screen2, EWS-FLI1 expression: high (no doxycycline)
[18] = 0.25 µM, library screen: screen2, EWS-FLI1 expression: low (doxycycline-induced shRNA knockdown)
[19] = 2.5 µM, library screen: screen2, EWS-FLI1 expression: high (no doxycycline)
[20] = 2.5 µM, library screen: screen2, EWS-FLI1 expression: low (doxycycline-induced shRNA knockdown)

Measured: cell viability (log2)

COc1ccc(C(C)C(=O)c2ccc(O)cc2O)cc1 (stereo not given)
inactive: [1] 0.0783 | [2] 0.0339 | [3] 0.16 | [4] 0.123

CCOc1ccc(C(=O)c2cc(O)c(OC)c(OC)c2O)cc1
inactive: [1] 0.0714 | [2] 0.0518 | [3] 0.162 | [4] 0.129

CC(=O)OC1CCC2(C)C3=C(CC[C@H]2C1(C)C)[C@@]1(C)CC[C@@H]([C@@H](C)CCC=C(C)C)[C@]1(C)CC3 (stereo not given in full)
inactive: [1] 0.058 | [2] -0.000522 | [3] 0.0338 | [4] -0.0772

CCN1C(=O)/C(=C\c2cn(CCC#N)nc2-c2ccc(F)cc2)SC1=S
inactive: [1] 0.0868 | [2] 0.118 | [3] 0.107 | [4] -0.0141

O=C(NCc1ccco1)/C(=C\c1ccco1)NC(=O)c1cccs1
inactive: [1] 0.0268 | [2] 0.0429 | [3] 0.0986 | [4] 0.0245

O[C@@H](c1cc(C(F)(F)F)nc2c(C(F)(F)F)cccc12)[C@H]1CCCCN1
inactive: [1] 0.149 | [2] 0.0284 | [3] 0.156 | [4] 0.0765

OCC1OC(O)C(O)C(O)C1O (stereo not given)
inactive: [5] 0.00138 | [6] 0.0347 | [7] 0.0849 | [8] 0.0509 | [9] 0.0635 | [10] 0.0529 | [11] 0.0615 | [12] 0.0566 | [13] 0.0472 | [14] -0.0279 | [15] 0.168 | [16] 0.04

C=C1c2cccc(O)c2C(O)=C2C(=O)[C@]3(O)C(O)=C(C(N)=O)C(=O)[C@@H](N(C)C)[C@@H]3[C@@H](O)[C@H]12
inactive: [5] -0.0411 | [6] 0.0402 | [2] 0.0695 | [7] -0.0282 | [8] 0.0462 | [9] -0.105 | [10] 0.0725 | [4] 0.152 | [11] -0.0751 | [12] 0.0891 | [13] -0.0644 | [14] 0.0589 | [15] -0.0984 | [16] 0.0914
active: [1] -0.16 | [3] -0.0967

C=C1c2c(Cl)ccc(O)c2C(O)=C2C(=O)[C@]3(O)C(O)=C(C(N)=O)C(=O)[C@@H](N(C)C)[C@@H]3[C@@H](O)[C@H]12.O=C(O)c1cc(S(=O)(=O)O)ccc1O
inactive: [2] 0.0882 | [4] 0.0927
active: [1] -0.128 | [3] -0.126

C[C@H]1c2cccc(O)c2C(O)=C2C(=O)[C@]3(O)C(O)=C(C(N)=O)C(=O)[C@@H](N(C)C)[C@@H]3[C@@H](O)[C@@H]21
inactive: [1] 0.0339 | [2] 0.251 | [17] 0.0723 | [18] 0.0745 | [3] 0.0598 | [4] 0.256 | [19] -0.00226 | [20] 0.0538

CN(C)c1ccc(O)c2c1C[C@H]1C[C@H]3[C@H](N(C)C)C(=O)C(C(N)=O)=C(O)[C@@]3(O)C(=O)C1=C2O
active: [1] -0.177 | [3] -0.0936
inactive: [2] -0.0588 | [17] 0.0664 | [18] 0.133 | [4] 0.0344 | [19] 0.00725 | [20] 0.0554

CCCCCCCCCCCCCCC[C@@H](O)[C@H](CO)NC(C)=O
inactive: [17] 0.176 | [18] 0.139 | [19] 0.0603 | [20] 0.124

NC(=S)c1ccc[n+]([C@@H]2O[C@H](COP(=O)(O)OP(=O)(O)OC[C@H]3O[C@@H](n4cnc5c(N)ncnc54)[C@H](OP(=O)(O)O)[C@@H]3O)[C@@H](O)[C@H]2[O-])c1
inactive: [17] 0.209 | [18] 0.145 | [19] 0.254 | [20] 0.143

Clc1ccc(CN2CCN(Cc3c[nH]c4ccccc34)CC2)cc1
inactive: [1] 0.142 | [2] 0.175 | [3] 0.152 | [4] 0.116

COc1ccc2c(c1)OCC(=Cc1ccc(OC)c(O)c1)C2=O
inactive: [1] 0.111 | [2] 0.0739 | [3] 0.125 | [4] 0.0254

CCOC(=O)C1=C(C)NC2=C(C(=O)CC(C)(C)C2)C1c1coc2ccccc2c1=O (stereo not given)
inactive: [1] 0.113 | [2] 0.123 | [3] 0.0647 | [4] 0.0912

COc1ccc(CNS(=O)(=O)c2ccc(NC(C)=O)cc2)cc1
inactive: [1] 0.136 | [2] 0.114 | [3] 0.073 | [4] 0.0317

CC(=O)O[C@@H]1CC2C(C)(C)CCC[C@]2(C)C2CC[C@]3(C)C(=CC(=O)O[C@H]3c3ccoc3)[C@@]21C (stereo not given in full)
inactive: [1] 0.0969 | [2] 0.0706 | [3] 0.0583 | [4] 0.123

CC1=C(C(=O)OC2CCCC2)C(c2coc3ccccc3c2=O)C2=C(CCCC2=O)N1 (stereo not given)
inactive: [1] 0.0306 | [2] 0.112 | [3] 0.0744 | [4] 0.0338

Cc1cc(=O)c2c(o1)-c1c(cc(O)c(O)c1C(=O)O)OC2
inactive: [1] 0.0145 | [2] 0.0255 | [3] 0.0451 | [4] 0.0692

N[C@H](CO)C(=O)O
inactive: [17] 0.128 | [18] 0.103 | [19] 0.162 | [20] 0.112

N[C@@H](CCC(=O)O)C(=O)O
inactive: [17] 0.193 | [18] 0.073 | [19] 0.108 | [20] 0.15

N[C@@H](CC(=O)O)C(=O)O
active: [17] -0.146
inactive: [18] 0.087 | [19] 0.0127 | [20] 0.00419

CNc1ccccc1C(=O)N1CCc2c([nH]c3ccccc23)C1=O
inactive: [1] 0.0191 | [2] -0.0744 | [3] 0.0945 | [4] 0.0188

COC1[C@H](O)[C@@H](O)C(O)[C@H](O)[C@H]1O (stereo not given in full)
inactive: [1] 0.0827 | [2] 0.0562 | [3] 0.177 | [4] 0.115

CC(=O)O[C@H]1CC[C@]2(C)[C@H]3C(=O)C=C4[C@@H]5C[C@@](C)(C(=O)O)CC[C@]5(C)CC[C@@]4(C)[C@]3(C)CC[C@H]2C1(C)C
inactive: [1] 0.0602 | [2] 0.011 | [3] 0.129 | [4] 0.0507

CO[C@@H](C(=O)N1Cc2[nH]nc(NC(=O)c3ccc(N4CCN(C)CC4)cc3)c2C1)c1ccccc1
active: [5] -0.25 | [7] -0.418 | [9] -0.596 | [10] -0.134 | [11] -0.679 | [12] -0.355 | [13] -0.794 | [14] -0.46 | [15] -1.13 | [16] -1.21
inactive: [6] 0.0472 | [8] -0.0579

O=C(Nc1cccc(C(=O)Nc2ccc(S(=O)(=O)O)c3cc(S(=O)(=O)O)cc(S(=O)(=O)O)c23)c1)Nc1cccc(C(=O)Nc2ccc(S(=O)(=O)O)c3cc(S(=O)(=O)O)cc(S(=O)(=O)O)c23)c1
inactive: [17] 0.11 | [18] 0.117 | [19] 0.167 | [20] 0.0855

O=C(Nc1cc(C(=O)Nc2ccc(S(=O)(=O)O)c(S(=O)(=O)O)c2)cc(C(=O)Nc2ccc(S(=O)(=O)O)c(S(=O)(=O)O)c2)c1)Nc1cc(C(=O)Nc2ccc(S(=O)(=O)O)c(S(=O)(=O)O)c2)cc(C(=O)Nc2ccc(S(=O)(=O)O)c(S(=O)(=O)O)c2)c1
inactive: [17] 0.215 | [18] 0.101 | [19] 0.0469 | [20] 0.125

Cc1ccc(C(=O)Nc2ccc(S(=O)(=O)O)c3cc(S(=O)(=O)O)cc(S(=O)(=O)O)c23)cc1NC(=O)c1cccc(NC(=O)Nc2cccc(C(=O)Nc3cc(C(=O)Nc4ccc(S(=O)(=O)O)c5cc(S(=O)(=O)O)cc(S(=O)(=O)O)c45)ccc3C)c2)c1
active: [17] -2.98 | [18] -2.91 | [19] -3.46 | [20] -3.2
inactive: [1] 0.152 | [2] 0.0138 | [3] 0.0749 | [4] 0.0704

OCCN(C(=S)Nc1ccc2nccnc2c1)c1ccccc1
inactive: [1] 0.0686 | [2] 0.0667 | [3] 0.0818 | [4] 0.102

CC12CCC3c4ccc(OC(=O)c5ccccc5)cc4CCC3C1CCC2=O (stereo not given)
inactive: [1] -0.000312 | [2] 0.0356 | [3] 0.0819 | [4] 0.000425

Cc1cc(OC(=O)c2c(C)cc(O)cc2O)cc(O)c1C(=O)O
inactive: [1] 0.0848 | [2] -0.00358 | [3] 0.0665 | [4] 0.0394

O=C1C(CC[S+]([O-])c2ccccc2)C(=O)N(c2ccccc2)N1c1ccccc1 (stereo not given)
inactive: [1] 0.123 | [2] 0.158 | [3] 0.184 | [4] 0.139

CCCCC1C(=O)N(c2ccccc2)N(c2ccccc2)C1=O
inactive: [5] 0.0537 | [6] 0.0214 | [1] 0.128 | [2] 0.109 | [17] 0.0899 | [18] 0.0435 | [7] 0.172 | [8] 0.159 | [9] 0.0763 | [10] 0.0956 | [3] 0.118 | [4] 0.1 | [19] 0.084 | [20] 0.0326 | [11] 0.137 | [12] 0.112 | [13] 0.169 | [14] 0.123 | [15] 0.117 | [16] 0.141

CCCCC1C(=O)N(c2ccccc2)N(c2ccc(O)cc2)C1=O (stereo not given)
inactive: [1] 0.139 | [2] 0.0945 | [4] 0.2
active: [3] -0.129
